Inconclusive results are not listed. A call without a number means that no potency is given here. Calls of active or inactive are those of the source. Unless noted, calls come from the whole dose curve.
Assays:
[1] = qHTS assay for measurement of the activity of small molecule inhibitors on Zika virus induced Caspase-3 activity in human iPSC derived neural progenitor cells (hNPCs) (AID 1224857; active = well fitted inhibition curve with a large enough effect; note: nearly all actives have a fitted effect of over 65% in size)
Outline: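 hNPCs seeded 350 cells/well, cultured 16–20 h; compounds added 1 h before ZIKV (2 FFU/cell), 37 C 6 h. Caspase-Glo 3/7 luminescence after 30 min RT; % inhibition from induction scaled to uninfected (0%) and infected (100%) wells.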

[2] = qHTS assay for measurement of the activity of small molecule inhibitors on Zika virus induced Caspase-3 activity in human astrocytoma cells (AID 1224859; active = well fitted inhibition curve with a large enough effect)
Outline: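 Luminescence read-out (Caspase-Glo 3/7, 30 min RT) of caspase activity in SNB-19 cells infected 6 h with ZIKV, 2 FFU/cell, after 1 h compound pretreatment; % inhibition from induction normalised to uninfected (0%) and infected (100%) wells.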

[3] = Natriuretic polypeptide receptor (hNpr1) antagonism - Pilot counterscreen GloSensor control cell line (AID 1347045); note: potency is the fitted concentration of half-maximal effect
Outline: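 Cells were first seeded and incubated overnight at 37C, then loaded with 2% GloSensor substrate for 2 h. Compounds were added for 30 min at room temperature, followed by a baseline read, 50 uM SNP and a final read after 20 min.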

[4] = molecular target: Atrial natriuretic peptide receptor 1 (Homo sapiens) (UniProt P16066); experiment: Natriuretic polypeptide receptor (hNpr1) antagonism - Pilot screen (AID 1347049);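 note: agonist-evoked cGMP luminescence read 20 min after hNppA addition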; note: potency is the fitted concentration of half-maximal effect
Sequence of Atrial natriuretic peptide receptor 1 (Homo sapiens) (P16066 whole entry, looked up): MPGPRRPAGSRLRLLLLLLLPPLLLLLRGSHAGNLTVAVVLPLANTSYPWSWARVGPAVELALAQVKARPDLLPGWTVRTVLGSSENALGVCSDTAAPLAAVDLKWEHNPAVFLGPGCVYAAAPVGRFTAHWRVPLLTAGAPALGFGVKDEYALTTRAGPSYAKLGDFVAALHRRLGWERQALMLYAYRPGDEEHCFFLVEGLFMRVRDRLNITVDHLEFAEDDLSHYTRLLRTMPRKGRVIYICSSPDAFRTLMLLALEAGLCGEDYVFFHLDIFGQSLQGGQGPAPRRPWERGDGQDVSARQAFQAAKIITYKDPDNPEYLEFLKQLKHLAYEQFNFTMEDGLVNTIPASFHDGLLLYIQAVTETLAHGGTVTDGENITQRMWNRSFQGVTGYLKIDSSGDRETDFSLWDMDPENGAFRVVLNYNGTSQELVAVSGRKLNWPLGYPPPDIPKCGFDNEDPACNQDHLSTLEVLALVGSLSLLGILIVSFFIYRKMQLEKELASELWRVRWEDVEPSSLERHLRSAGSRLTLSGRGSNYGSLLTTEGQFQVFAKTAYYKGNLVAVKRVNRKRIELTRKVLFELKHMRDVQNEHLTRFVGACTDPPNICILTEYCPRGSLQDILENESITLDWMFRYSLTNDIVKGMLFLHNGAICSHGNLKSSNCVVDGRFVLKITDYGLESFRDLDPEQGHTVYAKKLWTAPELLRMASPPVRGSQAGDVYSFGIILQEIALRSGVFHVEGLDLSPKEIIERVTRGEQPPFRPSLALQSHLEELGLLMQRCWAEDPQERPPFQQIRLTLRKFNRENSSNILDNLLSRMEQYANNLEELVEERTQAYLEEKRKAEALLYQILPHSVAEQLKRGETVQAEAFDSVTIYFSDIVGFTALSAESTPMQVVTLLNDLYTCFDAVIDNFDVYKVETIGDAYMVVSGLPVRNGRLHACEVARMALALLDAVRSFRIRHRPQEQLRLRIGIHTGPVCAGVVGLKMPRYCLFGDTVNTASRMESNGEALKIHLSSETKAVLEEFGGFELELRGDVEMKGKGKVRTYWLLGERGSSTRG
Outline: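 cGMP-sensor HEK293/hNpr1 cells, 1500/well, plated overnight at 37C. 2% GloSensor reagent, 2 h RT. Compound (23 nL pin transfer) 30 min RT, baseline luminescence pre-read. 0.1 nM hNppA, 20 min RT, post-read.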

[5] = molecular target: Atrial natriuretic peptide receptor 2 (Homo sapiens) (UniProt P20594); experiment: Natriuretic polypeptide receptor (hNpr2) antagonism - Pilot subtype selectivity assay (AID 1347050); note: potency is the fitted concentration of half-maximal effect
Sequence of Atrial natriuretic peptide receptor 2 (Homo sapiens) (P20594 whole entry, looked up): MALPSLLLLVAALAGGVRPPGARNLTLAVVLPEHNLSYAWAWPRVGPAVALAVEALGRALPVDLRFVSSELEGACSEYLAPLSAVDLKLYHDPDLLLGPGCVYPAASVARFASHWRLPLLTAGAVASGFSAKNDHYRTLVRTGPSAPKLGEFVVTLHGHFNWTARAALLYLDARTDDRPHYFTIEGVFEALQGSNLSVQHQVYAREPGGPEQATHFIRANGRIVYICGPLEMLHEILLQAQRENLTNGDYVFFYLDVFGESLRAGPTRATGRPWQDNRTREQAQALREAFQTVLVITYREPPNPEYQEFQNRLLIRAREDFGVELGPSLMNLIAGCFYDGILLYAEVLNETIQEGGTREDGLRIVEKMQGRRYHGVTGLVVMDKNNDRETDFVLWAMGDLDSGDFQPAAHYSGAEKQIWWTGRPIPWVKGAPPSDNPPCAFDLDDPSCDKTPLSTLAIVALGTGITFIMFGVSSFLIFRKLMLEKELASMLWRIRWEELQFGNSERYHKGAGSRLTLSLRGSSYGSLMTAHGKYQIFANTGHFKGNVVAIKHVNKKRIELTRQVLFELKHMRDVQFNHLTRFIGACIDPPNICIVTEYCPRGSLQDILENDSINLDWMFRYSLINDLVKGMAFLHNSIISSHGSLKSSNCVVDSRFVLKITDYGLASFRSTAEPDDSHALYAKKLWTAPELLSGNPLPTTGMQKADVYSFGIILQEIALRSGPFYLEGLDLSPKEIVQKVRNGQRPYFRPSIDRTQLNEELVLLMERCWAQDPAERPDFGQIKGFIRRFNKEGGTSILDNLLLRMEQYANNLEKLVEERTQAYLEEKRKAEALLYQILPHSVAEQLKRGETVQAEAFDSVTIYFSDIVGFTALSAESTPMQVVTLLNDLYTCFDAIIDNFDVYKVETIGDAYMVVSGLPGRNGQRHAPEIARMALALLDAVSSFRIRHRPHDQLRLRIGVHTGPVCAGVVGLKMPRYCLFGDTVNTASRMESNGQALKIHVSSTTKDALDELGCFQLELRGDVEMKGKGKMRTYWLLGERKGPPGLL
Outline: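 Luminescence from a genetically encoded cGMP luciferase biosensor in hNpr2-expressing HEK293 cells is read before and 20 min after adding 1 nM hNppC. Test compounds, in interplate 1:5 titrations, are added 30-50 min ahead of the agonist.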

[6] = P-glycoprotein substrates identified in KB-3-1 adenocarcinoma cell line, qHTS therapeutic library screen (AID 1346986; active = well fitted inhibition curve with a large enough effect;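 note: potency is the fitted concentration of half-maximal effect; potency is for cytotoxicity meaning loss of cell viability; nearly all actives have a fitted effect of over 60% in size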)
Outline: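 In 1536-well format, 500 cells/well received pinned compound titrations and were incubated 72 h, 5% CO2. Viability was read by CellTiter-Glo; cytotoxic if AC50 < 10 uM and efficacy >50%.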

**Q.** Which Potency [1] does the source give for `S=C(S)N1CCCC1` here?
**A.** inactive

**Q.** And the Potency [2]?
**A.** inactive

**Q.** What about the Potency [3] of the same compound?
**A.** 7.36 µM (active)

**Q.** And the Potency [4]?
**A.** 9.53 µM (active)

**Q.** Which results are given for `O[Si](CCCN1CCCCC1)(c1ccc(F)cc1)C1CCCCC1` (configuration not stated)?
**A.** Potency [1]: inactive; Potency [2]: inactive; Potency [3]: inactive; Potency [4]: inactive; Potency [5]: inactive

**Q.** Which Potency [1] does the source give for `C[C@@H](NCCc1ccc(O)cc1)[C@@H](O)c1ccc(O)cc1` here?
**A.** inactive

**Q.** And the Potency [2]?
**A.** inactive

**Q.** And the Potency [3]?
**A.** inactive

**Q.** And the Potency [4]?
**A.** inactive

**Q.** What about the Potency [5] of the same compound?
**A.** inactive

**Q.** Which results are given for `CC(C)Cn1c(=O)n(C)c(=O)c2[nH]cnc21`?
**A.** Potency [1]: inactive; Potency [2]: inactive; Potency [3]: inactive; Potency [4]: inactive; Potency [5]: inactive

**Q.** Which Potency [1] does the source give for `CCN(c1nc(N)c(C(=O)N=C(N)N)nc1Cl)C(C)C` here?
**A.** inactive

**Q.** And the Potency [2]?
**A.** inactive

**Q.** And the Potency [3]?
**A.** inactive

**Q.** What about the Potency [4] of the same compound?
**A.** inactive

**Q.** And the Potency [5]?
**A.** inactive

**Q.** Which Potency [1] does the source give for `Cn1c(=O)c2[nH]c(-c3ccc(S(=O)(=O)O)cc3)nc2n(C)c1=O` here?
**A.** inactive

**Q.** And the Potency [2]?
**A.** inactive

**Q.** And the Potency [3]?
**A.** inactive

**Q.** And the Potency [4]?
**A.** inactive

**Q.** What about the Potency [5] of the same compound?
**A.** inactive

**Q.** Which results are given for `NCC(O)C1CCCCCCC1` (configuration not stated)?
**A.** Potency [1]: inactive; Potency [2]: inactive; Potency [3]: inactive; Potency [4]: inactive; Potency [5]: inactive

**Q.** What does the source list for `O=C1Cc2c([nH]c3ccc(Br)cc23)-c2ccccc2N1`?
**A.** Potency [1]: inactive; Potency [2]: inactive; Potency [6]: 11.6 µM (active)

**Q.** Which results are given for `COc1ccccc1N1CCN(CCCCN2C(=O)c3ccccc3C2=O)CC1`?
**A.** Potency [1]: inactive; Potency [2]: inactive; Potency [3]: inactive; Potency [4]: inactive; Potency [5]: inactive

**Q.** Which Potency [1] does the source give for `CN1CCc2cc(Cl)c(O)cc2[C@@H](c2ccccc2)C1` here?
**A.** inactive

**Q.** And the Potency [2]?
**A.** inactive

**Q.** What about the Potency [3] of the same compound?
**A.** inactive

**Q.** And the Potency [4]?
**A.** inactive

**Q.** What about the Potency [5] of the same compound?
**A.** inactive

**Q.** Which Potency [1] does the source give for `N[C@@H](CS(=O)O)C(=O)O` here?
**A.** inactive

**Q.** What about the Potency [2] of the same compound?
**A.** inactive

**Q.** What about the Potency [3] of the same compound?
**A.** inactive

**Q.** What about the Potency [4] of the same compound?
**A.** inactive

**Q.** And the Potency [5]?
**A.** inactive

**Q.** With `CN1CC(O)C(O)C(O)C1CO` (configuration not stated) as the compound, how does the Potency [1] read?
**A.** inactive

**Q.** What about the Potency [2] of the same compound?
**A.** inactive

**Q.** And the Potency [3]?
**A.** inactive

**Q.** And the Potency [4]?
**A.** inactive

**Q.** And the Potency [5]?
**A.** inactive

**Q.** For `Cn1c(=O)c2[nH]c(C3CCCC3)nc2n(C)c1=O`, which Potency [1] is on record?
**A.** inactive

**Q.** What about the Potency [2] of the same compound?
**A.** inactive

**Q.** What about the Potency [3] of the same compound?
**A.** inactive

**Q.** What about the Potency [4] of the same compound?
**A.** inactive

**Q.** What about the Potency [5] of the same compound?
**A.** inactive

**Q.** For `CC1=C(C(=O)O)N2C(=O)[C@@H](NC(=O)C(N)C3=CCC=CC3)[C@H]2SC1` (some centres not stated), which Potency [1] is on record?
**A.** inactive

**Q.** What about the Potency [2] of the same compound?
**A.** inactive

**Q.** And the Potency [3]?
**A.** inactive

**Q.** What about the Potency [4] of the same compound?
**A.** inactive

**Q.** And the Potency [5]?
**A.** inactive

**Q.** Which results are given for `COc1cc(N)c(Cl)cc1C(=O)OCCN1CCCCC1`?
**A.** Potency [1]: inactive; Potency [2]: inactive; Potency [3]: inactive; Potency [4]: inactive; Potency [5]: inactive

**Q.** Which results are given for `CC(=O)O[C@H]1CC2(C)[C@@H](C[C@@H](O)[C@H]3[C@@]4(C)CC[C@@H](O)[C@@H](C)[C@@H]4CC[C@@]32C)C1=C(CCC=C(C)C)C(=O)O` (some centres not stated)?
**A.** Potency [1]: inactive; Potency [2]: inactive; Potency [3]: inactive; Potency [4]: inactive; Potency [5]: inactive

**Q.** With `CNC(=O)c1cc2c(cn1)[nH]c1ccccc12` as the compound, how does the Potency [1] read?
**A.** inactive

**Q.** And the Potency [2]?
**A.** inactive

**Q.** What about the Potency [3] of the same compound?
**A.** inactive

**Q.** What about the Potency [4] of the same compound?
**A.** inactive

**Q.** And the Potency [5]?
**A.** inactive

**Q.** Which Potency [1] does the source give for `N[C@H](C(=O)O)[C@H]1C[C@@H]1C(=O)O` here?
**A.** inactive

**Q.** And the Potency [2]?
**A.** inactive

**Q.** What about the Potency [3] of the same compound?
**A.** inactive

**Q.** What about the Potency [4] of the same compound?
**A.** inactive

**Q.** What about the Potency [5] of the same compound?
**A.** inactive

**Q.** With `CCOC(=O)C12CC1/C(=N/O)c1ccccc1O2` (configuration not stated) as the compound, how does the Potency [1] read?
**A.** inactive

**Q.** And the Potency [2]?
**A.** inactive

**Q.** And the Potency [3]?
**A.** inactive

**Q.** What about the Potency [4] of the same compound?
**A.** inactive

**Q.** And the Potency [5]?
**A.** inactive

**Q.** Which Potency [1] does the source give for `O=c1[nH]c2ccccc2c2ccccc12` here?
**A.** inactive

**Q.** And the Potency [2]?
**A.** inactive

**Q.** And the Potency [3]?
**A.** inactive

**Q.** And the Potency [4]?
**A.** inactive

**Q.** What about the Potency [5] of the same compound?
**A.** inactive

**Q.** For `CCN(CC)CCCCCCCCOC(=O)c1cc(OC)c(OC)c(OC)c1`, which Potency [1] is on record?
**A.** inactive

**Q.** And the Potency [2]?
**A.** inactive

**Q.** What about the Potency [3] of the same compound?
**A.** inactive

**Q.** And the Potency [4]?
**A.** inactive

**Q.** And the Potency [5]?
**A.** inactive

**Q.** Which results are given for `CN1CCCC1CCOC(C)(c1ccccc1)c1ccc(Cl)cc1` (configuration not stated)?
**A.** Potency [1]: inactive; Potency [2]: inactive; Potency [3]: inactive; Potency [4]: inactive; Potency [5]: 11.7 µM (active)

**Q.** What does the source list for `CCCCCCCCCCCCCCSCC(=O)O`?
**A.** Potency [1]: inactive; Potency [2]: inactive; Potency [3]: inactive; Potency [4]: inactive; Potency [5]: inactive

**Q.** Which Potency [1] does the source give for `c1ccc2c(c1)CCC[C@H]2Nc1nc2ccccc2[nH]1` here?
**A.** inactive

**Q.** And the Potency [2]?
**A.** inactive

**Q.** What about the Potency [3] of the same compound?
**A.** inactive

**Q.** What about the Potency [4] of the same compound?
**A.** inactive

**Q.** And the Potency [5]?
**A.** inactive

**Q.** With `CCCN(CCc1ccccc1)C1CCc2c(O)cccc2C1` (configuration not stated) as the compound, how does the Potency [1] read?
**A.** inactive

**Q.** What about the Potency [2] of the same compound?
**A.** inactive

**Q.** What about the Potency [3] of the same compound?
**A.** inactive

**Q.** What about the Potency [4] of the same compound?
**A.** inactive

**Q.** What about the Potency [5] of the same compound?
**A.** inactive

**Q.** Which Potency [1] does the source give for `OCC1NCC(O)C(O)C1O` (configuration not stated) here?
**A.** inactive

**Q.** And the Potency [2]?
**A.** inactive

**Q.** What about the Potency [3] of the same compound?
**A.** inactive

**Q.** And the Potency [4]?
**A.** inactive

**Q.** And the Potency [5]?
**A.** inactive

**Q.** For `COc1ccccc1N1CCN(CCCNc2c(C)c(=O)n(C)c(=O)n2C)CC1`, which Potency [1] is on record?
**A.** inactive

**Q.** And the Potency [2]?
**A.** inactive

**Q.** And the Potency [3]?
**A.** inactive

**Q.** And the Potency [4]?
**A.** inactive

**Q.** And the Potency [5]?
**A.** inactive

**Q.** Which Potency [1] does the source give for `NC(N)=NC(N)=Nc1ccccc1` here?
**A.** inactive

**Q.** And the Potency [2]?
**A.** inactive

**Q.** And the Potency [3]?
**A.** inactive

**Q.** What about the Potency [4] of the same compound?
**A.** inactive

**Q.** And the Potency [5]?
**A.** inactive

**Q.** With `CCCn1c(=O)c2[nH]c(-c3ccc(S(=O)(=O)O)cc3)nc2n(CCC)c1=O` as the compound, how does the Potency [1] read?
**A.** inactive

**Q.** What about the Potency [2] of the same compound?
**A.** inactive

**Q.** And the Potency [3]?
**A.** inactive

**Q.** And the Potency [4]?
**A.** inactive

**Q.** And the Potency [5]?
**A.** inactive

**Q.** With `NC1(C(=O)O)CCc2cc(C(=O)O)ccc21` (configuration not stated) as the compound, how does the Potency [1] read?
**A.** inactive

**Q.** What about the Potency [2] of the same compound?
**A.** inactive

**Q.** What about the Potency [3] of the same compound?
**A.** inactive

**Q.** What about the Potency [4] of the same compound?
**A.** inactive

**Q.** What about the Potency [5] of the same compound?
**A.** inactive

**Q.** Which results are given for `C[C@](Cc1ccc(O)c(O)c1)(NN)C(=O)O`?
**A.** Potency [1]: inactive; Potency [2]: inactive; Potency [3]: inactive; Potency [4]: inactive; Potency [5]: inactive

**Q.** Which Potency [1] does the source give for `NC(=O)CNCCC(c1ccccc1)c1ccccc1` here?
**A.** inactive

**Q.** And the Potency [2]?
**A.** inactive

**Q.** And the Potency [3]?
**A.** inactive

**Q.** And the Potency [4]?
**A.** inactive

**Q.** What about the Potency [5] of the same compound?
**A.** inactive

**Q.** Which results are given for `CCCCOc1cc(CC2CNC(=O)N2)ccc1OC` (configuration not stated)?
**A.** Potency [1]: inactive; Potency [2]: inactive; Potency [3]: inactive; Potency [4]: inactive; Potency [5]: inactive
